Experimental data published in PubChem BioAssay (EPA / NIEHS).
Values joined by “and” are separate entries in the source; they are usually repeats but may differ in a detail not shown here. Identical values can stand only once. Results filed as inconclusive are left out. More than one record can exist for a structure, and the calls need not agree. Active and inactive are the calls of the source. Rule for the calls, unless noted: active = hit-call score of the fitted dose curve at least 0.9, where 1 is the maximum; inactive = score below 0.9.

Key:
[1] = ATG_PBREM_CIS: Attagene CIS-FACTORIAL HepG2 Assay for human Phenobarbital-responsive Enhancer Module (PBREM) (AID 2282955); details: HepG2 PBREM cis-reporter, Attagene multiplexed transcription; actives raise or lower the signal
Summary of the method: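 Reporter mRNA read by RT-PCR, 6-FAM primer extension, HpaI digestion and capillary electrophoresis. Transfected HepG2 cells, 24 h compound exposure. Gain or loss of signal fitted bidirectionally relative to DMSO baseline.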

[2] = biological target: Paired box protein Pax-6 (Homo sapiens) (UniProt P26367); test: ATG_Pax6_CIS: Attagene CIS-FACTORIAL HepG2 Assay for human Paired Box 6 (PAX6) (AID 2282956); details: HepG2 CIS-FACTORIAL PAX6 reporter transcription, RNA readout; actives raise or lower the signal
Summary of the method: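 DMSO-referenced bidirectional fits of reporter mRNA fluorescence; HepG2 with transient cis-promoter MRTUs, 24 h post-dose, RT-PCR plus capillary electrophoresis detection.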

[3] = ATG_PXRE_CIS: Attagene CIS-FACTORIAL HepG2 Assay for human Pregnane X Receptor Element (PXRE) (AID 2282957); details: HepG2 Attagene CIS-FACTORIAL PXRE reporter, mRNA; actives raise or lower the signal
Summary of the method: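 Fluorescent capillary electrophoresis of amplified reporter cDNA gave the signal, collected 24 h after dosing HepG2 cells that held transfected cis-element reporter constructs.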

[4] = ATG_PPRE_CIS: Attagene CIS-FACTORIAL HepG2 Assay for human Peroxisome Proliferator-activated Response Element (PPRE) (AID 2282958); details: HepG2 PPRE cis-element reporter, Attagene transcription factor profiling; actives raise or lower the signal
Summary of the method: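 Read-out: fluorescent reporter mRNA fragments resolved by capillary electrophoresis after RT-PCR. HepG2 cells carried transiently transfected PPRE-driven cis reporter constructs and were dosed for 24 h; gain or loss of signal fitted relative to DMSO.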

[5] = ATG_RORE_CIS: Attagene CIS-FACTORIAL HepG2 Assay for human RAR-related Orphan Receptor Element (RORE) (AID 2282959); details: HepG2 Attagene cis-factorial RORE reporter, mRNA; actives raise or lower the signal
Summary of the method: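 Readout: fluorescent reporter mRNA by RT-PCR plus capillary electrophoresis, 24 h after dosing transfected HepG2 cells. Endogenous transcription factor activity on a cis promoter element is measured. Gain or loss of signal fitted against DMSO.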

[6] = ATG_Sox_CIS: Attagene CIS-FACTORIAL HepG2 Assay for human SRY-box transcription factor (SOX) (AID 2282960); details: HepG2 Attagene cis-factorial SOX reporter, mRNA; actives raise or lower the signal
Summary of the method: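 Read-out: fluorescent RT-PCR products of SOX1-linked reporter transcripts resolved by capillary electrophoresis, fitted bidirectionally against DMSO. Transiently transfected HepG2 cells, 24 h after chemical exposure, endogenous transcription factor activity.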

[7] = biological target: Transcription factor Sp1 (Homo sapiens) (UniProt P08047); test: ATG_Sp1_CIS: Attagene CIS-FACTORIAL HepG2 Assay for human Specificity Protein 1 (Sp1) (AID 2282961); details: HepG2 Sp1 cis-reporter transcription, actives raise or lower the signal
Summary of the method: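 Read-out: fluorescence of 6-FAM-labeled, HpaI-digested RT-PCR products separated by capillary electrophoresis. HepG2 cells carried transfected cis-element reporter units and were exposed to chemicals for 24 h; gain or loss of signal fitted relative to DMSO.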

[8] = ATG_SREBP_CIS: Attagene CIS-FACTORIAL HepG2 Assay for human Sterol Regulatory Element Binding (SREBP) (AID 2282962); details: HepG2 Attagene cis-factorial SREBP reporter, mRNA; actives raise or lower the signal
Summary of the method: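 In this cis-format assay, HepG2 liver cells express reporters controlled by promoter elements responsive to native transcription factors. Exposure lasts 24 h; reporter mRNA fluorescence from capillary electrophoresis gives the signal, fitted bidirectionally against DMSO.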

[9] = biological target: Signal transducer and activator of transcription 3 (Homo sapiens) (UniProt P40763); test: ATG_STAT3_CIS: Attagene CIS-FACTORIAL HepG2 Assay for human Signal Transducer and Activator of Transcription 3 (STAT3) (AID 2282963); details: HepG2, Attagene cis-factorial STAT3 reporter transcription; actives raise or lower the signal
Summary of the method: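 Cis-factorial format: endogenous transcription factors in HepG2 drive transfected reporter units. After 24 h treatment, reporter RNA was reverse-transcribed, amplified, FAM-labelled and HpaI-digested before CE analysis; activity scored in both directions against DMSO.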

[10] = ATG_TA_CIS: Attagene CIS-FACTORIAL HepG2 Assay for human TA Basal Promoter (AID 2282964); details: HepG2 Attagene CIS-factorial TA basal promoter reporter; actives raise or lower the signal
Summary of the method: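 Background-control readout: TA basal promoter reporter mRNA, fitted in both directions relative to DMSO. Measured by RT-PCR and capillary electrophoresis 24 hours after treating HepG2 human liver cells transiently carrying multiplexed cis-regulated reporter constructs.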

[11] = ATG_TCF_b_cat_CIS: Attagene CIS-FACTORIAL HepG2 Assay for human T-Cell-Factor with beta-catenin (TCF/b-cat) (AID 2282965); details: HepG2 TCF/beta-catenin cis-reporter transcription, actives raise or lower the signal
Summary of the method: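 Measured: reporter mRNA in HepG2 transiently transfected with cis-promoter reporter units, 24 h after chemical addition. Fitting was bidirectional, DMSO as negative control.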

[12] = ATG_TAL_CIS: Attagene CIS-FACTORIAL HepG2 Assay for human TAL Basal Promoter (AID 2282966); details: HepG2 Attagene cis-factorial TAL promoter reporter; actives raise or lower the signal;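 note: background control endpoint measuring basal TAL promoter reporter mRNA not a specific factor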
Summary of the method: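 Transiently transfected HepG2 (cis-regulated reporter units), 24 h treatment, mRNA read by fluorescent CE after RT-PCR; bidirectional fit, DMSO baseline.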

[13] = ATG_TGFb_CIS: Attagene CIS-FACTORIAL HepG2 Assay for human Transforming Growth Factor (TGF) (AID 2282967); details: HepG2 Attagene CIS TGFb reporter, mRNA transcription; actives raise or lower the signal
Summary of the method: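 Endogenous TGFB1-linked transcription factor activity read as reporter mRNA via RT-PCR and capillary electrophoresis, 24 h after dosing transiently transfected HepG2 cells. Gain or loss of signal fitted relative to DMSO.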

[14] = ATG_VDRE_CIS: Attagene CIS-FACTORIAL HepG2 Assay for human Vitamin D Receptor Element (VDRE) (AID 2282968); details: HepG2 VDRE cis-reporter transcription, actives raise or lower the signal
Summary of the method: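 Measures endogenous factor activity through cis-element-driven reporter transcripts in transiently transfected HepG2. Cells are treated 24 h; reporter mRNA is quantified by RT-PCR and capillary electrophoresis; fitting is bidirectional.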

[15] = biological target: Nuclear receptor subfamily 1 group I member 3 (Homo sapiens) (UniProt Q14994); test: ATG_CAR_TRANS: Attagene TRANS-FACTORIAL HepG2 Assay for human Constitutive Androstane Receptor (CAR) (AID 2282969; active = hit-call score of the fitted dose curve at least 0.9, where 1 is the maximum;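 note: activators raise reporter mRNA above DMSO so AC50 marks induction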); details: HepG2 Attagene TRANS-FACTORIAL CAR reporter
Summary of the method: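 Signal is reporter mRNA induction relative to DMSO, measured 24 h after dosing by RT-PCR with fluorescent primer extension and capillary electrophoresis. Human HepG2 liver cells carried transiently transfected chimeric NR-Gal4/GAL4-UAS reporter constructs.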

[16] = biological target: Estrogen receptor (Homo sapiens) (UniProt P03372); test: ATG_ERa_TRANS: Attagene TRANS-FACTORIAL HepG2 Assay for human Estrogen Receptor alpha (ERa) (AID 2282970; active = hit-call score of the fitted dose curve at least 0.9, where 1 is the maximum); details: HepG2 Attagene TRANS ERa GAL4 reporter, mRNA
Summary of the method: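 One of 30 multiplexed endpoints from a HepG2 TRANS system, this one reports ERa-Gal4-driven reporter mRNA. Transcripts were quantified 24 hours post-dosing by fluorescent RT-PCR and capillary electrophoresis, with activity scored as induction over DMSO.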

[17] = biological target: X-box-binding protein 1 (Homo sapiens) (UniProt P17861); test: ATG_Xbp1_CIS: Attagene CIS-FACTORIAL HepG2 Assay for human X-box Binding Protein 1 (XBP1) (AID 2282972); details: HepG2 XBP1 cis-element reporter, Attagene multiplex; actives raise or lower the signal
Summary of the method: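 Changes in reporter transcript abundance, read by RT-PCR and capillary electrophoresis, reflect endogenous transcription factor activity. Transfected HepG2 cells received compound for 24 hours; DMSO defined baseline for bidirectional analysis.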

[18] = biological target: Androgen receptor (Homo sapiens) (UniProt P10275); test: ATG_AR_TRANS: Attagene TRANS-FACTORIAL HepG2 Assay for human Androgen Receptor (AR) (AID 2282973; active = hit-call score of the fitted dose curve at least 0.9, where 1 is the maximum); details: HepG2 Attagene TRANS-FACTORIAL AR reporter transcription
Summary of the method: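 HepG2 cells transiently transfected with multiplexed GAL4-UAS reporter units and chimeric NR-Gal4 fusion; 24 h compound exposure. Reporter mRNA measured by RT-PCR, 6-FAM labelling, HpaI digestion and capillary electrophoresis; gain-of-signal fitted relative to DMSO baseline.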

[19] = ATG_M_19_TRANS: Attagene TRANS-FACTORIAL HepG2 Assay for M19 Transcription Factor (Internal Marker) (AID 2282974; active = hit-call score of the fitted dose curve at least 0.9, where 1 is the maximum); details: HepG2 Attagene TRANS-FACTORIAL M19 internal marker reporter
Summary of the method: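 24 h chemical exposure of transiently transfected HepG2 (MRTU library). RNA → oligo(dT) RT → PCR → 6-FAM labelling → HpaI cut → CE fluorescence. Positive-direction fit vs DMSO baseline; background internal-marker readout.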

[20] = biological target: Steroid hormone receptor ERR1 (Homo sapiens) (UniProt P11474); test: ATG_ERRa_TRANS: Attagene TRANS-FACTORIAL HepG2 Assay for human Estrogen-Related Receptor alpha (ERRa) (AID 2282971; active = hit-call score of the fitted dose curve at least 0.9, where 1 is the maximum); details: HepG2 Attagene TRANS reporter, ERRa transactivation
Summary of the method: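 HepG2 cells transiently transfected with multiplexed GAL4-UAS reporter units reading chimeric ERRa-Gal4 activity; 24 h compound exposure. Reporter mRNA measured by RT-PCR, 6-FAM labelling, HpaI digest and capillary electrophoresis; gain of signal fitted versus DMSO baseline.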

Sequence of Steroid hormone receptor ERR1 (Homo sapiens) (P11474 whole entry, looked up, the tested form may be a part): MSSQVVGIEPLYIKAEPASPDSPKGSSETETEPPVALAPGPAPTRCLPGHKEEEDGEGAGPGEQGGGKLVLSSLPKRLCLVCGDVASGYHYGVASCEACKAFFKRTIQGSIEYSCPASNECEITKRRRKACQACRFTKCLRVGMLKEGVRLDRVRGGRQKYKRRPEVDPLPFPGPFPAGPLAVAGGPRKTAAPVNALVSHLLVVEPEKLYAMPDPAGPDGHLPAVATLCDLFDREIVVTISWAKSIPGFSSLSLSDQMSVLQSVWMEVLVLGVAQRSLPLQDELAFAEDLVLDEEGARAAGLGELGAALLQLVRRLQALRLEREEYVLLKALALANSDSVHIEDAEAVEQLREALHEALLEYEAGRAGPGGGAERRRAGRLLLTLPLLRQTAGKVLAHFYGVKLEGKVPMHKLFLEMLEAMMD
Sequence of Transcription factor Sp1 (Homo sapiens) (P08047 whole entry, looked up): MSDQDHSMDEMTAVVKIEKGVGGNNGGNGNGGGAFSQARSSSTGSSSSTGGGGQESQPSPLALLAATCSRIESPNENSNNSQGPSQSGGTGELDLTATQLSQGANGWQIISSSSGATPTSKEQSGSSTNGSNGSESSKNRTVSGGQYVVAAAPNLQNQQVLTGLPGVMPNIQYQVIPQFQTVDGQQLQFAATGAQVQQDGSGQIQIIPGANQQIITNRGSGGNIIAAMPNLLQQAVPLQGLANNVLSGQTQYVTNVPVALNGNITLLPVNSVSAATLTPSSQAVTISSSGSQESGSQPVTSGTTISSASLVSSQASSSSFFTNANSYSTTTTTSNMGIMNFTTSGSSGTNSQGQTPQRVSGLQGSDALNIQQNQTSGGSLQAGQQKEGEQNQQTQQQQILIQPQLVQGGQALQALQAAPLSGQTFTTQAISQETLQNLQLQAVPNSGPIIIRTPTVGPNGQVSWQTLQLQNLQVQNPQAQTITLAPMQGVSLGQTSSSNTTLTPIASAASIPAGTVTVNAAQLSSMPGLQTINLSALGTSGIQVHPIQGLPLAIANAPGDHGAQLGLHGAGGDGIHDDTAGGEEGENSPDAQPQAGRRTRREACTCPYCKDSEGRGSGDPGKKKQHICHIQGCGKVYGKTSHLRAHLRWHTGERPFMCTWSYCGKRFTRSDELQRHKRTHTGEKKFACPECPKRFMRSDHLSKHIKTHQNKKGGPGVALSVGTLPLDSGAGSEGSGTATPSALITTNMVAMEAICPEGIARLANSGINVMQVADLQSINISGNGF
Sequence of Nuclear receptor subfamily 1 group I member 3 (Homo sapiens) (Q14994 whole entry, looked up, the tested form may be a part): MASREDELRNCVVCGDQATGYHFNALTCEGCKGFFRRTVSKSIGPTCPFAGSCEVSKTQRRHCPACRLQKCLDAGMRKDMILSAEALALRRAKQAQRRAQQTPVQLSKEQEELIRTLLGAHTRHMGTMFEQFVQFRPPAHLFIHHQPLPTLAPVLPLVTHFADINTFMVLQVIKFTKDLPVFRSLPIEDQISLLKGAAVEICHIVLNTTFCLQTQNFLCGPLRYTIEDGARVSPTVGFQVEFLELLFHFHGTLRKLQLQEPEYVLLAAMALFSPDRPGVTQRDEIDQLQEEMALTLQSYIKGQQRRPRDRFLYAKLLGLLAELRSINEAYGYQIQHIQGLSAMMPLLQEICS
Sequence of Signal transducer and activator of transcription 3 (Homo sapiens) (P40763 whole entry, looked up): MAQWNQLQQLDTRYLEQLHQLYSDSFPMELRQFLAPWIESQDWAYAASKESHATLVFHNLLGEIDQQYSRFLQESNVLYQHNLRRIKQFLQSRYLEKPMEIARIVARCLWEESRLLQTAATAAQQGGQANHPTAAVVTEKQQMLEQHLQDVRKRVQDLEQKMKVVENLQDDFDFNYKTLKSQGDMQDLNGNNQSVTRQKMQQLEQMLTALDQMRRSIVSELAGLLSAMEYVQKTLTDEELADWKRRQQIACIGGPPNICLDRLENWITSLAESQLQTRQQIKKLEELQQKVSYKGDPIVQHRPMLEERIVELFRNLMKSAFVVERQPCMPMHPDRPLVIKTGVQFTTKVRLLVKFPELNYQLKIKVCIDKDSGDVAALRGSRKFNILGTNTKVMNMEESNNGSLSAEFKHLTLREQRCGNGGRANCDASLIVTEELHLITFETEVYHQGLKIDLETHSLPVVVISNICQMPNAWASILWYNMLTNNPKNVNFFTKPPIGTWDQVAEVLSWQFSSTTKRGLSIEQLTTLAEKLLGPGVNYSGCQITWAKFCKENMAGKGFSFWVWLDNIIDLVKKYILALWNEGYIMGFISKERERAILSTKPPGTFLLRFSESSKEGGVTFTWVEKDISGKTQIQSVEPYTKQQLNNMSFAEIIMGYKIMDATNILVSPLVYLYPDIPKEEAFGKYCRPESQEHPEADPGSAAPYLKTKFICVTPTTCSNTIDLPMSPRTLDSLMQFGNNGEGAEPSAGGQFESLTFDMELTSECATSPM
Sequence of X-box-binding protein 1 (Homo sapiens) (P17861 whole entry, looked up): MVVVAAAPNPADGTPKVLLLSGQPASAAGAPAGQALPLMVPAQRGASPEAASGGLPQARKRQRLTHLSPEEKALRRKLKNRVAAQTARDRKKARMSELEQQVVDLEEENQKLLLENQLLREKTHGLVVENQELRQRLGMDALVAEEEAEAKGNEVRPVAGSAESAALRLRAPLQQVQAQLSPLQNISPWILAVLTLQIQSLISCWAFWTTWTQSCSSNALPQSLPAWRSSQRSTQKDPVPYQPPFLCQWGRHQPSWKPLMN
Sequence of Estrogen receptor (Homo sapiens) (P03372 whole entry, looked up, the tested form may be a part): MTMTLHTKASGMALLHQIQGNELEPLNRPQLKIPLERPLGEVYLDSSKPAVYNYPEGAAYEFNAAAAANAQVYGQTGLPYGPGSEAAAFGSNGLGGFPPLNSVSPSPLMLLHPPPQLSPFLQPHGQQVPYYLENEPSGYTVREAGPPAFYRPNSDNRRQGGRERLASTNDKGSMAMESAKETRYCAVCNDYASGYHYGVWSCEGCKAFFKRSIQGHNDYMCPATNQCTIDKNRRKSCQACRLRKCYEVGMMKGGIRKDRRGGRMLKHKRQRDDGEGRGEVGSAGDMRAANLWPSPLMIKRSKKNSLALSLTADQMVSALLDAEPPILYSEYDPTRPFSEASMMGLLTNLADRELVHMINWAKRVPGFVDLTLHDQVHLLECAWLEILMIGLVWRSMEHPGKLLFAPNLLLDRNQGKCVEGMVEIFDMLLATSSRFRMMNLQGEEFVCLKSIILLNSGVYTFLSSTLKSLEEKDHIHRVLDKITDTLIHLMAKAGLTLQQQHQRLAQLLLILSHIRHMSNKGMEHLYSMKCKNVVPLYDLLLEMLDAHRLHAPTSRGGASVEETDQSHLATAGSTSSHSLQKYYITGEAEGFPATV
Sequence of Paired box protein Pax-6 (Homo sapiens) (P26367 whole entry, looked up): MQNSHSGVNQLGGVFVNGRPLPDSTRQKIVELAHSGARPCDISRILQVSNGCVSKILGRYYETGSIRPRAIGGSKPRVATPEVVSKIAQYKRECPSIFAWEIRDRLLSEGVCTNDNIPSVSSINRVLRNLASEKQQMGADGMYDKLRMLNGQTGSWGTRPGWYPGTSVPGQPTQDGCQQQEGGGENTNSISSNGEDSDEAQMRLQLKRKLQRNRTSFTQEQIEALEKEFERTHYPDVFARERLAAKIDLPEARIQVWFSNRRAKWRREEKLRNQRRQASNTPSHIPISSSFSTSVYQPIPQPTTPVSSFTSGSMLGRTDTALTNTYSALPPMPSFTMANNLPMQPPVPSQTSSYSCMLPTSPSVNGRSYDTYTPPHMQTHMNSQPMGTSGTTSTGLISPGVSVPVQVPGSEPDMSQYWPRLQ
Sequence of Androgen receptor (Homo sapiens) (P10275 whole entry, looked up, the tested form may be a part): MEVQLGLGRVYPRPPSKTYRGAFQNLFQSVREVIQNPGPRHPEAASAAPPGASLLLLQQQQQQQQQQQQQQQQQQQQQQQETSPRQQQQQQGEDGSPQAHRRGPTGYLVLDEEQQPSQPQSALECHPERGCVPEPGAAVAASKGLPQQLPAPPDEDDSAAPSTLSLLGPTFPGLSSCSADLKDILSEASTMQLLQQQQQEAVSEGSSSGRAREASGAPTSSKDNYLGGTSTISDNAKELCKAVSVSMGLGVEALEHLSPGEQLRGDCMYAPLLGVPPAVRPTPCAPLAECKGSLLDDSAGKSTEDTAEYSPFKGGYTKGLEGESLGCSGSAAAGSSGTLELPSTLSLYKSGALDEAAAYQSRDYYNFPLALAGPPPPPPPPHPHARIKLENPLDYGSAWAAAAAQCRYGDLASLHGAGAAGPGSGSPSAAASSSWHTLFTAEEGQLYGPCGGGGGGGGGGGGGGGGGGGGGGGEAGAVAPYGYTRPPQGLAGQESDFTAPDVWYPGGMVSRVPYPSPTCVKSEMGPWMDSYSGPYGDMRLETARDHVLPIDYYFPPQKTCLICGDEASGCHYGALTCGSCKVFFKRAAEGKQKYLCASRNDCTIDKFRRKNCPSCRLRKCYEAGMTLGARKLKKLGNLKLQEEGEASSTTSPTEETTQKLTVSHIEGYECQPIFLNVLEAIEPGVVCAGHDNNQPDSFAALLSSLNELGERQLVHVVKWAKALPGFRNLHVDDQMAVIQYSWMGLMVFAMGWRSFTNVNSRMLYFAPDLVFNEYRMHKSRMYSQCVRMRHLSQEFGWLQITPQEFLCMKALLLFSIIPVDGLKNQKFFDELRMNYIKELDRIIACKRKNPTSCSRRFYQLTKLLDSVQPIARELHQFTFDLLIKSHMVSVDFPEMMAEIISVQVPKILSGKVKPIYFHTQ

CCOC1Oc2ccc(OS(C)(=O)=O)cc2C1(C)C (stereo not given)
AC50 [1]: 34 µM (active)
outcome [2]: inactive
AC50 [3]: 5.08 µM (active)
AC50 [4]: 30.8 µM (active)
outcome [5]: inactive
outcome [6]: inactive
outcome [7]: inactive
outcome [8]: inactive
outcome [9]: inactive
outcome [10]: inactive
outcome [11]: inactive
outcome [12]: inactive
outcome [13]: inactive
AC50 [14]: 25.7 µM (active)
outcome [15]: inactive
AC50 [16]: 25.4 µM (active)
outcome [17]: inactive
outcome [18]: inactive
outcome [19]: inactive

CC1(C)C(C=C(Cl)Cl)C1C(=O)OC(C#N)c1ccc(F)c(Oc2ccccc2)c1 (stereo not given)
outcome [1]: inactive
outcome [2]: inactive
AC50 [3]: 2.93 µM (active)
AC50 [4]: 8.12 µM (active)
outcome [5]: inactive
outcome [6]: inactive
outcome [7]: inactive
outcome [8]: inactive
outcome [9]: inactive
outcome [10]: inactive
outcome [11]: inactive
outcome [12]: inactive
outcome [13]: inactive
AC50 [14]: 8.85 µM (active)
outcome [15]: inactive
outcome [16]: inactive
outcome [20]: inactive
outcome [17]: inactive
outcome [19]: inactive

O=C1c2ccccc2C(=O)N1SC(Cl)(Cl)Cl
outcome [1]: inactive
outcome [2]: inactive
AC50 [3]: 15.8 µM (active)
outcome [4]: inactive
outcome [5]: inactive
outcome [6]: inactive
outcome [7]: inactive
outcome [8]: inactive
outcome [9]: inactive
outcome [10]: inactive
outcome [11]: inactive
outcome [12]: inactive
outcome [13]: inactive
outcome [14]: inactive
outcome [15]: inactive
outcome [16]: inactive
outcome [17]: inactive
outcome [19]: inactive

Oc1cc(Cl)ccc1Oc1ccc(Cl)cc1Cl
AC50 [1]: 2.91 µM (active) and 3.38 µM (active) and 17.3 µM (active)
outcome [1]: inactive
AC50 [2]: 13.9 µM (active) and 8.6 µM (active)
outcome [2]: inactive
AC50 [3]: 2.98 µM (active) [middle of 7 runs]
outcome [3]: inactive
outcome [4]: inactive
AC50 [5]: 12.7 µM (active) and 15.1 µM (active) and 15.8 µM (active)
outcome [5]: inactive
AC50 [6]: 11.1 µM (active) and 10.3 µM (active)
outcome [6]: inactive
outcome [7]: inactive
outcome [8]: inactive
outcome [9]: inactive
AC50 [10]: 17.4 µM (active)
outcome [10]: inactive
AC50 [11]: 11.1 µM (active) and 19.2 µM (active) and 14.4 µM (active)
outcome [11]: inactive
AC50 [12]: 11.1 µM (active)
outcome [12]: inactive
outcome [13]: inactive
AC50 [14]: 8.06 µM (active) [middle of 6 runs]
outcome [14]: inactive
outcome [15]: inactive
outcome [20]: inactive
AC50 [17]: 11.3 µM (active) [middle of 7 runs]
outcome [17]: inactive
outcome [19]: inactive

CCCN(CCC)c1c([N+](=O)[O-])cc(C(F)(F)F)cc1[N+](=O)[O-]
outcome [1]: inactive
outcome [2]: inactive
AC50 [3]: 6.82 µM (active)
outcome [4]: inactive
outcome [5]: inactive
outcome [6]: inactive
outcome [7]: inactive
outcome [8]: inactive
outcome [9]: inactive
outcome [10]: inactive
outcome [11]: inactive
outcome [12]: inactive
outcome [13]: inactive
AC50 [14]: 13.4 µM (active)
outcome [15]: inactive
AC50 [16]: 35.9 µM (active)
outcome [17]: inactive
outcome [19]: inactive

CC(C)(C)C(O)C(Oc1ccc(Cl)cc1)n1cncn1 (stereo not given)
AC50 [1]: 2.82 µM (active) and 5.04 µM (active) and 7.04 µM (active)
outcome [1]: inactive
outcome [2]: inactive
AC50 [3]: 1.27 µM (active) [middle of 6 runs]
outcome [5]: inactive
outcome [6]: inactive
outcome [7]: inactive
AC50 [8]: 48.7 µM (active) and 23.2 µM (active) and 24 µM (active)
outcome [8]: inactive
outcome [9]: inactive
outcome [10]: inactive
outcome [11]: inactive
outcome [12]: inactive
outcome [13]: inactive
outcome [14]: inactive
outcome [15]: inactive
outcome [17]: inactive
outcome [19]: inactive
